High-throughput results (PubChem)
A selection: hits, their analogues and other compounds. The true share with any hit is near 4.7%.
sdo1 growth = restores growth of sdo1-depleted yeast; S. cerevisiae sdo1-depleted JHY4D growth rescue, OD600 30 h; hits give high values; pdr5 snq2 efflux-pump mutant strain; hit rate 0.21% among 140,000; z-score at 10 µM;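 active means z-score above 3 at both the 24 hr and the 30 hr optical density reads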;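 further: z-score against mean and SD of all compound wells on the same plate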
PLK1 kinase inh = PLK1 (human) kinase inhibition | P53350 | recombinant PLK1 kinase, TR-FRET peptide phosphorylation | inhibition, % at 10 µM | hit rate 0.53% among 97,000 | AID 619;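 active means inhibition of 50% or more in the single-concentration screen; inactive means inhibition below 50%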;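 further: 0% = DMSO max control and 100% = H-89 dihydrochloride min control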
hDAT+cocaine = changed human dopamine transporter uptake under cocaine IC80; Q01959; hit rate 1.3% among 110,000; AID 449768; B-score at 10 µM; LLC-PK1 hDAT cells, [14C]-dopamine uptake with cocaine IC80; actives deviate in either direction;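 active means Z score or B-score, a plate-position-corrected score, falls beyond the plate's 99.7% confidence bounds, in either direction; inactive means both scores lie inside the 99.7% bounds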;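 further: scored against the spread of the other compound wells on the same plate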
Pyk2 oligo antag = Pyk2 (human) oligomerization antagonism; hit rate 0.83% among 99,000; z-score (the deposit names both 25 µM and 10 µM); AID 1347419; Q293 cells, Pyk2 FERM NanoBiT luminescence; hits give low values;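 active means Z-score of -3 or lower, scaled per plate to the spread of control and sample wells; inactive means z-score above -3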;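 further: negative z-score means lost luminescence so less FERM oligomerization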
Target sequence (Q14289 whole entry, looked up): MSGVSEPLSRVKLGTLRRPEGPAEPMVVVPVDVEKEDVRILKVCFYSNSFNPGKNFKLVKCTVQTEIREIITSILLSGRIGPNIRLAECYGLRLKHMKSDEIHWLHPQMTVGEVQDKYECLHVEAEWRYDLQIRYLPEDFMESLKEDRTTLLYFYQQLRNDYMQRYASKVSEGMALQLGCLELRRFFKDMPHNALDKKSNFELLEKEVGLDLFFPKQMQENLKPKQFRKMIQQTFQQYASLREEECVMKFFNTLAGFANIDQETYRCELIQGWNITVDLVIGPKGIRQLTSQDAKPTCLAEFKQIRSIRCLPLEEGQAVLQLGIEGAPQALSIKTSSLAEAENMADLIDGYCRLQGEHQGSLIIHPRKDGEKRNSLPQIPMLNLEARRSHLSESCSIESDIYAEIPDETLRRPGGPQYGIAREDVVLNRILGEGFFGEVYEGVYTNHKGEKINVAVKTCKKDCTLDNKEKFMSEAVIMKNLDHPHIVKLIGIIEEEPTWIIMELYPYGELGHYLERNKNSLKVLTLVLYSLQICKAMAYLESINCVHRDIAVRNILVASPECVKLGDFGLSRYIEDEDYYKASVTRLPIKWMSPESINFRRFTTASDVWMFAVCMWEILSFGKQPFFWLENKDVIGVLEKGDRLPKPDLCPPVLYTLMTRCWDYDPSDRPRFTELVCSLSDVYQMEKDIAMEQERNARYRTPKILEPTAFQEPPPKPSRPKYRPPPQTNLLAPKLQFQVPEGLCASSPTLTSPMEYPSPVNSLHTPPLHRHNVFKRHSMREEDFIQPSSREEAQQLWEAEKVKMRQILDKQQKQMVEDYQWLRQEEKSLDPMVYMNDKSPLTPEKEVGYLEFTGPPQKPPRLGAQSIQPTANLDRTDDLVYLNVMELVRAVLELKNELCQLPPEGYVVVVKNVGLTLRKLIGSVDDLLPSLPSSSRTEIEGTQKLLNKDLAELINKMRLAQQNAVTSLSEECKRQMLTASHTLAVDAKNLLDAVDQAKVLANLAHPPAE
Plk1 PBD FP = Plk1 (human) PBD binding inhibition. inhibition, %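 (tested at about 20 µM)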. Plk1 PBD phosphopeptide binding, fluorescence polarization. P53350. AID 693. hit rate 0.13% among 97,000; in the data active means inhibition above about 34%, passing the limit was not always enough
Cav32 inh = blocks human Cav3.2 T-type calcium channel. hit rate 4% among 100,000. O95180. Cav3.2-expressing cells, Fluo-4 calcium fluorescence FDSS; hits give low values. B-score at 10 µM. AID 449739;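 active means single-dose well whose peak fluorescence ratio is a statistical outlier from its plate by either plate-standardised score or position-corrected B-score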
PLK1 inh conf = confirmation of human PLK1 kinase inhibitors. inhibition, % at 10 µM. recombinant PLK1 kinase, TR-FRET peptide phosphorylation. hit rate 20% among 210. shares compounds with PLK1 kinase inh;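 active means inhibition at or above 50% in each of two repeat confirmation tests; inconclusive means one repeat below 50% inhibition, the other above; inactive means both repeats at or below 50% inhibition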;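 further: 0% = DMSO max control and 100% = H-89 kinase-blocked min control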
TR-FRET interf = interferes with the Plk1 assay readout, not true inhibition | shares compounds with PLK1 kinase inh | Plk1 TR-FRET assay interference, compound added post-reaction | inhibition (interference), % at 10 µM | 210 tested, under 10 active | AID 756;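 active means both duplicate runs show 50% or greater inhibition; inconclusive means only one duplicate run shows over 50% inhibition; inactive means both runs show under 50% inhibition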;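 further: 0% = DMSO max control and 100% = H-89 min control inhibited reaction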
Redox H2O2 DR = redox cycling H2O2 generation counter-screen for Plk1 PBD. 120 tested, under 10 active. DTT. shares compounds with Plk1 PBD FP. EC50, µM; call rule not given here
SDO1 rescue DR = confirmation of growth rescue in SDO1-depleted yeast, bone marrow failure; S. cerevisiae JHY4D (SDO1-depleted) growth rescue, OD600, 30 h; hits give high values; efflux-deficient strain, SNQ2 and PDR5 mutated; shares compounds with sdo1 growth; hit rate 44% among 440; OD recovery (concentration not given with the values);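 active means yeast growth recovered at 30 hours, either rising with dose fitted slope above 0.001 or with average optical density gain above 0.07, some results past the limit were not filed as active; inactive means growth falling with dose or no effect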;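 further: gain in OD600 from 0 h to 30 h averaged across all seven doses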
The depositor's hits bear a star; ? = inconclusive; · = not tested or not shown.

SMILES	sdo1 growth	PLK1 kinase inh	hDAT+cocaine	Pyk2 oligo antag	Plk1 PBD FP	Cav32 inh	others
NC(=O)c1cn(C2OC(CO)C(O)C2O)c2ncnc(N)c12 (centres undefined)	1.2	·	0.13	·	·	-4.7*
Cc1cccc(N2C(=O)NC(=O)/C(=C\c3cccn3-c3ccc(Cl)cc3)C2=O)c1	-0.62	-12	-0.48	-3.4*	16	-1.1
COc1ccc(Cn2c(N)c(C(=O)NCc3ccco3)c3nc4ccccc4nc32)cc1OC	-1.8	72*	·	-1.9	-13	·	PLK1 inh conf=71*;TR-FRET interf=-43
CCCNC(=O)c1c(N)n(Cc2ccco2)c2nc3ccccc3nc12	-2.5	-8	2.1	·	-26	-1.5
CCCCn1c(O)c(C(CC)=NCc2ccc3c(c2)OCO3)c(=O)[nH]c1=O	-1.4	0	-0.81	-1.9	15	-5.1*
CCCCn1c(O)c(C=NC2CCCCC2N)c(=O)[nH]c1=O (centres undefined)	0.26	-7	-8.8*	-1.1	-3	0.29
CN1/C(=C\C=C\C2=[N+](C)c3ccc4ccccc4c3C2(C)C)C(C)(C)c2ccccc21	-1.2	86*	-0.045	·	-4	-5.9*	PLK1 inh conf=?;TR-FRET interf=11
O=P(Nc1ccccc1)(Nc1ccccc1)Oc1cccc(Cl)c1	-0.73	-5	0.35	-2.2	-28	-7.1*
COc1ccc(CCNC(C)CCc2ccc(OC)cc2)cc1 (centres undefined)	0.92	-3	0.078	0.02	-6	-0.43
O=P(O)(O)Cc1c(Cl)cccc1Cl	0.73	·	·	·	·	·
C[N+]1=C(/C=C/Nc2ccccc2)C(C)(C)c2ccccc21	6.2*	·	·	·	·	·	SDO1 rescue DR=0.14*
CN1C2CCC1CC(OC(c1ccccc1)c1ccccc1N)C2 (centres undefined)	·	·	-0.043	·	·	0.084
CNc1ccc2oc(C[C@H]3O[C@@]4(CC[C@H]3C)O[C@H]([C@H](C)C(=O)c3ccc[nH]3)[C@H](C)C[C@H]4C)nc2c1C(=O)O	·	·	-0.8	·	·	4.4*
CCOC(=O)c1ccc(N2C(=O)CC(N3CCC(C#N)(c4ccccc4)CC3)C2=O)cc1 (centres undefined)	-0.52	-4	-0.28	0.71	-29	0.32
COc1ccc(C(=O)N2CCOCC2)cc1S(=O)(=O)N1CCC(C)CC1	0	-9	0.017	0.43	16	-0.058
CCN(CC)CCCN=C(C)c1c(O)n(-c2ccc(C)cc2)c(=O)[nH]c1=O	0.04	4	0.6	0.02	-4	-0.27
CCC(=Nc1ccc(OC)cc1OC)c1c(O)n(C2CCCCC2)c(=O)[nH]c1=O	-2.2	-14	1.4	-3.4*	5	-3.1
O=C(N/N=C/c1c(O)n(CCC2=CCCCC2)c(=O)[nH]c1=O)c1ccccc1	1	·	·	·	·	·
COC(=O)C1=C(c2cc3ccccc3s2)C[C@@H]2CC[C@H]1N2C(=O)NCc1ccccc1	·	·	1.1	·	·	-2.4
CC(=O)c1ccc2c(c1)C1C(Cl)C(Sc3ccccc3[N+](=O)[O-])CC1C(c1ccccc1)N2 (centres undefined)	-2.2	7	1.4	-1.8	16	-0.5
CCCC(C)C1(CC)C(=O)NC(=O)N=C1N (centres undefined)	-0.09	·	·	·	·	·
N#CC1=C(N)Oc2c(c(=O)oc3ccccc23)C1c1cccnc1 (centres undefined)	-0.1	·	-0.65	-0.94	·	-0.9
Cc1sc2c(c1C)C(c1ccc(C(C)(C)C)cc1)=NCC(=O)N2CC(=O)Nc1nccs1	-2.1	-20	0.0071	1.1	-15	-2.6
CCOC(=O)c1ccc(NC(=O)c2c(O)[nH]c(=O)[nH]c2=O)cc1	1.2	9	·	0.12	59*	·	Redox H2O2 DR=>50
O=C(Cc1ccccc1)NC(Oc1ccccc1Cl)C(Cl)(Cl)Cl (centres undefined)	-0.1	·	·	·	·	·
SMILES	sdo1 growth	PLK1 kinase inh	hDAT+cocaine	Pyk2 oligo antag	Plk1 PBD FP	Cav32 inh	others
O=C(Cn1cc(C(=O)c2ccccc2)c2ccccc21)NCc1ccco1	0.13	2	-0.089	-3.2*	-18	-3.2
CCn1nc(-c2ccccc2)nc2c(=O)n(C)c(=O)nc1-2	-2.3	·	-0.018	-0.25	·	-1.7
Cc1ccccc1NP(=O)(Oc1ccccc1F)Oc1ccccc1F	-1.3	·	·	·	·	·
CCNC(=O)[C@H]1O[C@@H](n2cnc3c(N)ncnc32)[C@H](O)[C@@H]1O	·	·	0.033	·	·	·
Cc1nc2c(=O)n(C)c(=O)nc-2n(C)n1	-1.7	-12	·	-2.3	116*	·	Redox H2O2 DR=1.6*
COC(=O)C1=C(c2cccc(OC)c2OC)C[C@@H]2CC[C@H]1N2C(=O)NCC1CC1	·	·	0.26	·	·	·
O=C1C(=O)c2ccccc2-c2ccccc21	-2.9	3	-1.1	·	95*	-0.1	Redox H2O2 DR=>50
O=P(Nc1cccnc1)(Oc1ccccc1Cl)Oc1ccccc1Cl	-1.3	·	·	·	·	·
COc1ccccc1N=Cc1c(O)n(C)c(=O)n(C)c1=O	3.2*	-5	-0.011	1.3	-15	-0.3	SDO1 rescue DR=0.083*
CCC(=NCc1cccnc1)c1c(O)n(C2CCCCC2)c(=O)[nH]c1=O	0.34	4	0.7	-3.5*	5	0.65
O=C(c1ccccc1)c1cn(CC(=O)N2CCCc3ccccc32)c2ccccc12	-1.4	-1	-0.04	-2.1	9	-2.4
Nc1ccccc1N=Cc1c(O)n(CCC2=CCCCC2)c(=O)[nH]c1=O	7.4*	-26	0.55	0.12	13	0.16	SDO1 rescue DR=0.059
O=c1[nH]c2ccccc2n1C1CCN(CCCC(c2ccc(F)cc2)c2ccc(F)cc2)CC1	-1.7	·	-0.5	·	·	-4.8*
CCC(=NCc1ccco1)c1c(O)n(C2CCCCC2)c(=O)[nH]c1=O	-1.4	-8	-0.86	-0.25	4	-6.8*
